# Shown are actives, neighbours in structure and some others; about 11% of the full set was active somewhere.
# 15-hLO inh = inhibitors of human 15-lipoxygenase (ALOX15). P16050. purified 15hLO-1, xylenol orange hydroperoxide absorbance. Potency, µM (highest dose often 57.1 µM), inactives show at the top dose activity change, negative = inhibition, usual class: inhibitors. 74,000 tested, 1.4% active. AID 887; also: nearly all actives have a fitted effect of over 55% in size
#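 Hydroperoxide formed from arachidonic acid (50 uM) by purified human 15hLO-1 (40 nM) oxidizes ferrous iron, and the ferric-xylenol orange complex is read at 573 versus 405 nm. Compounds were preincubated 15 min; reaction ran 6 min at room temperature.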
# Bst PK mod = modulators of Bacillus stearothermophilus pyruvate kinase; purified pyruvate kinase, luminescence ATP production; ribose 5-phosphate activator present at AC10; Potency, µM; 51,000 tested, 1.2% active; in the data active = potency below about 11 µM; inconclusive = mostly about 12 µM to 25 µM;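 the screen sought inhibitors and activators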;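 also: scaled between full activation by ribose 5 phosphate and full inhibition by luteolin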
# ERK AVP inh = inhibitors of vasopressin-stimulated ERK signaling pathway | Potency, µM (series often up to 57.5 µM), for inactives: at the top dose activity, negative = inhibition, most hits filed as inhibitors | 72,000 tested, 0.99% active | HEK293-V1b, vasopressin-stimulated pERK AlphaScreen; also: nearly all actives have a fitted effect of over 55% in size
#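 Phosphorylated ERK1/2 detected via AlphaScreen bead proximity in lysates of V1b-expressing HEK293 cells given 25 nM vasopressin for 5 min after 30 min compound exposure (37 °C). AC50 from Hill equation; basal DMSO 0%, vasopressin 100%.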
# Luciferase inh = inhibitors of firefly luciferase; Potency, µM (doses to about 57.1 µM), without a hit: at the top dose activity change, negative = inhibition, most hits filed as inhibitors; AID 411; 72,000 tested, 2.2% active; purified firefly luciferase, luminescence, 8 min; P08659; also: nearly all actives have a fitted effect of over 40% in size
#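 Luminescence read-out after 8 min at room temperature; enzyme reaction used luciferin plus 10 uM ATP (linear range) in imidazole buffer pH 7.2 with KCl, MgCl2, Tween 20 and BSA. Each sample was run as a titration.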
# HADH2 inh = blocks human hydroxyacyl-CoA dehydrogenase type II; AID 886; Q99714; Potency, µM (titrated, usually from 57.1 µM), for the others: top-dose activity change, negative = inhibition, actives largely listed as inhibitors; 73,000 tested, 3.4% active; recombinant HADH2, NADH fluorescence, beta-hydroxybutyryl-CoA; also: nearly all actives have a fitted effect of over 60% in size
# Target sequence (Q99714 whole entry, looked up, one chain of several): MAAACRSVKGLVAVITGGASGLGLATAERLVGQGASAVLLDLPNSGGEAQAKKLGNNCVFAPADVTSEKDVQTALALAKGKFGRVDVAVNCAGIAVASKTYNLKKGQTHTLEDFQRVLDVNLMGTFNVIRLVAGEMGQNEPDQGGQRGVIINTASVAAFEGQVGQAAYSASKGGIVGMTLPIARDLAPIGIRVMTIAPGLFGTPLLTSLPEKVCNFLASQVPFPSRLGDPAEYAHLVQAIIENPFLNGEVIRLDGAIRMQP
#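 E. coli-expressed His-tagged HADH2 tested at 20 nM in alkaline Tris buffer (pH 9.0); oxidation of 90 uM beta-hydroxybutyryl-CoA with 1 mM NAD+ tracked fluorimetrically for 4 min.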
# HSD17B inhib = inhibitors of human HSD17B10 dehydrogenase; Potency, µM (titrated, usually from 57.1 µM), inactives show at the highest dose activity change, negative = inhibition, usual class: inhibitors; 75,000 tested, 7.6% active; recombinant HSD17B10, NADH fluorescence kinetic; Q99714; AID 893;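 also: the protocol describes HADH2 (HSD17B10) and not the HSD17B4 of the title; nearly all actives have a fitted effect of over 70% in size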
#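 His-tagged E. coli-expressed HADH2 at 20 nM in 100 mM Tris-HCl pH 9.0 with 0.01 % Tween-20, preincubated 15 min with compound at room temperature. Reaction with 1 mM NAD+ and 90 uM beta-hydroxybutyryl coenzyme A; NADH fluorescence (360/450 nm) read kinetically over 4 min, last minus first point.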
# * hit, by the source's call; i = inactive; ? = inconclusive; nt = not tested or not shown; [ ] = remark or other dose. Unless noted, calls follow the shape of the dose curve; as a rule, active = well fitted curve in the direction sought with a large enough effect; inconclusive = small, poorly fitted or top-dose-only effect, or another doubt; inactive = no such curve, though single readings can be large; an effect the other way counts as inactive or inconclusive. Unless noted, % is scaled to controls: 0 for no effect and ±100 for the full control effect; potency is read from the fitted curve at half-maximal effect.
SMILES,15-hLO inh,Bst PK mod,ERK AVP inh,Luciferase inh,HADH2 inh,HSD17B inhib
CC1=CCc2c(cc3oc(C)cc(=O)c3c2O)OC1,20µM*,nt,7%,nt,nt,-28%
O=C(O)C[C@@H](C(=O)O)c1ccccc1[N+](=O)[O-],-2%[11.4 µM],nt,7%[11.5 µM],1%[11.4 µM],-6%[11.4 µM],2%[11.4 µM]
O=C(Nc1ccc2oc(-c3ccncc3)nc2c1)c1ccccc1F,1%,nt,-10%,-12%,?,25µM*
Nc1cc(C(F)(F)F)ccc1C(=O)O,-3%,nt,nt,1%,32µM*,32µM*
Cc1ccc(-c2cc3nc(C)cc(NCc4ccco4)n3n2)cc1,-11%,6.5*,9%,7.9µM*,?,32µM*
Cc1nc2cc(NC(=O)N3c4ccccc4CC3C)ccc2o1 (stereo not given),14%,?,-28%,13µM*,-5%,-3%
O=c1cnc2ccccc2n1CC1CCCCC1,-4%,>57,-28%,1%,7%,25µM*
O=C(Cc1nc2ccccc2s1)c1ccc(O)cc1O,16µM*,nt,25%,-9%,?,25µM*
COCCn1c(=O)c(-c2ccc(Cl)cc2)nc2cnc(N3CCNCC3)nc21,?,nt,10%,-1%[11.4 µM],-15%,13µM*
COc1cccc(C(=O)Nc2ccc3nc(N4CCOCC4)cc(C)c3c2)c1,-7%,nt,?,-6%,-9%,-24%
Cc1cc2oc(=O)cc(CN3CCCc4ccccc43)c2cc1C,-28%,>57,9%,1%,2%,-11%
CCN(CC)Cc1c[nH]c2c(C(=O)OC)cccc12,-5%,nt,3%,1%,-2%,32µM*
Cc1cc(-c2cccs2)n[nH]1,8%,nt,-3%,0%,2%,2%
O=Cc1ccc(CO)o1,-3%,nt,4%,nt,-4%,-5%
O=C(OCc1csc(-c2ccccc2)n1)c1cccs1,-6%,?,48%,13µM*,-10%,-12%
COc1ccc(CNc2ncncc2-c2ccoc2)c(OC)c1,15%,nt,-10%,3%[2.29 µM],15%,-19%
CCOC(=O)Oc1ccc2oc(=O)cc(C)c2c1,1%,nt,-6%,2%,5%,-5%
O=C(COc1ccc(Cl)cc1Cl)Nc1ccc(Cl)cn1,-2%,nt,28%,1.3µM*,-4%,5%
Cc1nc2ccccn2c1-c1nnco1,5%,>57,-12%,-3%,?,32µM*
COC(=O)c1cc(-c2ccc(OC)c(OC)c2)n[nH]1,-7%,nt,-14%,-7%,-2%,2%
CCCc1cc(C(=O)Nc2cccc(Cl)c2)no1,-10%,nt,35%,16µM*,-12%,0%
COC(=O)c1c(C#N)c(N)nc2c1CCC2,0%,nt,-7%,0%,277%,32µM*
COCCN1Cc2cccc(C(=O)Nc3cc(C)cc(C)c3)c2C1=O,6%,>57,21%,-2%,?,32µM*
CCCCn1c(CNC(C)=O)nc2ccccc21,-3%,nt,nt,0%,8%,3%
C[C@H](N)C(=O)OC(C)(C)Cc1ccc(Cl)cc1,7%,nt,11%,0%,-10%,3%
SMILES,15-hLO inh,Bst PK mod,ERK AVP inh,Luciferase inh,HADH2 inh,HSD17B inhib
CCCn1nnc(NC(=O)c2ccc(OCC)c(Cl)c2)n1,4%,>57,-20%,-1%,15%,3%
Cc1ccsc1C1NC(=O)c2c(sc3c2CCN(C)C3)N1 (stereo not given),?,nt,?,-9%,?,32µM*
COC(=O)c1[nH]c2cc(OC)c(OC)cc2c1NC(=O)c1cccc(OC)c1,-3%,i,-14%,7.9µM*,6%,7%
O=S(=O)(c1ccccc1)N1CCC2(CCCN(c3ccccn3)C2)CC1,-21%,nt,-15%,-1%[11.4 µM],-14%,?
Cc1csc(NC(=O)c2cc3c(s2)CCC3)n1,-13%,?,-7%,2.5µM*,6%,-1%
CCN1CCN(c2cc(C)c3cc(NC(=O)c4ccc5c(c4)OCO5)ccc3n2)CC1,-1%,nt,nt,-28%,?,100%
COc1ccc(OC[C@@H](CO)OC)cc1,15%[11.4 µM],nt,18%[11.5 µM],2%[11.4 µM],2%[11.4 µM],7%[11.4 µM]
Brc1ccc(-c2nnc(-c3ccc4c(c3)OCO4)o2)o1,-10%,i,-3%,-28%,85%,-3%
COc1ccc(CCNc2oc(COc3ccccc3)nc2C#N)cc1,nt,>26,nt,1%[25.5 µM],nt,nt
COC(=O)C1CC1C(NC(=O)[C@@H]1CCCN1)c1ccccc1 (stereo not given in full),nt,nt,17%,nt,4%,-2%
CC(=O)N(Cc1cc2c(C)cc(C)cc2[nH]c1=O)C1CCCCC1,0%,>57,-1%,-1%,-15%,?
Cc1noc(NS(=O)(=O)c2cccc3c(N(C)C)cccc23)c1C,-39%[25.6 µM],nt,4%,2%,-10%,40µM*
C=C(CO)C1Cc2c(ccc3c(=O)c4c(oc23)COc2cc(OC)c(OC)cc2-4)O1 (stereo not given),1%[25.6 µM],nt,-8%,nt,nt,-10%
NC(N)=N/N=C\c1ccc(C2CCNCC2)cc1,9%[11.4 µM],nt,-10%[11.5 µM],4%[11.4 µM],4%[11.4 µM],0%[11.4 µM]
Nc1cc(Cl)c(N)c(Cl)c1,-11%,nt,-2%,nt,-9%,4%
CCC(=O)Nc1ccc(NC(=O)c2cc3ccccc3o2)cc1,-11%,nt,-17%,-21%,-2%,-2%
CN1CCc2nc(SCCOc3ccccc3)c(C#N)cc2C1,3.2µM*,>57,4%,-2%,-7%,10µM*
Cc1cc(C(=O)CN2C(=O)CCC2=O)c(C)n1Cc1ccccc1,10%,>57,-4%,-3%,9%,-4%
CCOC(=O)C1CCN(CC(=O)Nc2c(C(=O)OC)[nH]c3cccc(Cl)c23)CC1,-30%,>57,23%,4%,6%,2%
Cc1cc(-c2ccccc2)nc2cc(C(N)=O)nn12,-27%,nt,?,0%,32µM*,32µM*
O=C(Nc1ccc2c(c1)nc1n2CCSC1)c1ccccc1,-10%,?,?,10µM*,?,-17%
CC(C)C[C@@H](CC(=O)N[C@H](CC(=O)N[C@@H]1CCNC[C@H]1C(=O)N[C@H](CC(=O)N[C@@H](CCC(=O)O)CC(=O)O)Cc1c[nH]c2ccccc12)C(C)C)NC(=O)[C@@H]1CNCC[C@H]1N,nt,nt,nt,nt,-15%,nt

# Bioassay records (PubChem BioAssay)
